Data from PubChem BioAssay AID1159580 (chemical genetic matrix, 2015).
Out of some 5,500 compounds screened, about 2,000 (36%) were called active. Not shown: some 18% with an inconclusive outcome. Cut-off read from the data, not from the text of the source: active = normalized growth mostly below about 0.91 (no sharp cut-off); inconclusive = no clear call, values can overlap the other calls; inactive = mostly above about 0.92. The list shows a part of the results.

Assay: chemical genetic growth profiling, strain panel (AID 1159580);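 note: tested at 20 µM; growth read once vehicle control cultures reached saturation at 30 °C; 1 = growth at the plate median or of vehicle wells; lower values mean less growth of the strain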
Details: growth OD

Measured: normalized growth

CC(C)c1ccc2c(c1)CCC1[C@](C)(CN)CCC[C@]21C (stereo partly specified)
active: S. cerevisiae deletion strains, locus YKL009W, strain mrt4, active compounds read low 0.868 | S. cerevisiae deletion strains, locus YKL190W, strain CNB1, active compounds read low 0.211 | S. cerevisiae deletion strains, locus YKR001C, strain vps1, active compounds read low 0.0635 | S. cerevisiae deletion strains, locus YLR058C, strain SHM2, active compounds read low 0.17 | S. cerevisiae deletion strains, locus YLR102C, strain apc9, active compounds read low 0.922 | S. cerevisiae deletion strains, locus YLR268W, strain sec22, active compounds read low 0.092 | S. cerevisiae deletion strains, locus YLR330W, strain CHS5, active compounds read low 0.262 | S. cerevisiae deletion strains, locus YLR342W, strain FKS1 (second series), active compounds read low 0.269 | S. cerevisiae deletion strains, locus YLR342W, strain FKS1, active compounds read low 0.836 | S. cerevisiae deletion strains, locus YLR370C, strain arc18, active compounds read low 0.865 | S. cerevisiae deletion strains, locus YLR371W, strain rom2, active compounds read low 0.286 | S. cerevisiae deletion strains, locus YLR418C, strain cdc73, active compounds read low 0.11 | S. cerevisiae deletion strains, locus YML016C, strain PPZ1, active compounds read low 0.513 | S. cerevisiae deletion strains, locus YML032C, strain rad52, active compounds read low 0.32 | S. cerevisiae deletion strains, locus YML124C, strain tub3, active compounds read low 0.198 | S. cerevisiae deletion strains, locus YMR078C, strain ctf18, active compounds read low 0.654 | S. cerevisiae deletion strains, locus YMR223W, strain ubp8, active compounds read low 0.177 | S. cerevisiae deletion strains, locus YMR263W, strain SAP30, active compounds read low 0.642 | S. cerevisiae deletion strains, locus YMR307W, strain GAS1, active compounds read low 0.16 | S. cerevisiae deletion strains, locus YNL067W, strain RPL9B, active compounds read low 0.62 | S. cerevisiae deletion strains, locus YNL071W, strain lat1, active compounds read low 0.737 | S. cerevisiae deletion strains, locus YNL128W, strain TEP1, active compounds read low 0.279 | S. cerevisiae deletion strains, locus YNL153C, strain GIM3, active compounds read low 0.262 | S. cerevisiae deletion strains, locus YNL233W, strain BNI4, active compounds read low 0.414 | S. cerevisiae deletion strains, locus YNL298W, strain CLA4, active compounds read low 0.839 | S. cerevisiae deletion strains, locus YNL307C, strain MCK1, active compounds read low 0.132 | S. cerevisiae deletion strains, locus YNL322C, strain KRE1, active compounds read low 0.599 | S. cerevisiae deletion strains, locus YNR052C, strain pop2, active compounds read low 0.0663 | S. cerevisiae deletion strains, locus YOL006C, strain TOP1, active compounds read low 0.139 | S. cerevisiae deletion strains, locus YOL147C, strain pex11, active compounds read low 0.0811 | S. cerevisiae deletion strains, locus YOR061W, strain CKA2, active compounds read low 0.417 | S. cerevisiae deletion strains, locus YOR069W, strain VPS5, active compounds read low 0.847 | S. cerevisiae deletion strains, locus YOR136W, strain idh2, active compounds read low 0.257 | S. cerevisiae deletion strains, locus YOR144C, strain elg1, active compounds read low 0.372 | S. cerevisiae deletion strains, locus YOR184W, strain ser1, active compounds read low 0.124 | S. cerevisiae deletion strains, locus YOR270C, strain vph1, active compounds read low 0.577 | S. cerevisiae deletion strains, locus YOR290C, strain snf2, active compounds read low 0.85 | S. cerevisiae deletion strains, locus YOR316C, strain cot1, active compounds read low 0.837 | S. cerevisiae deletion strains, locus YPL055C, strain LGE1, active compounds read low 0.404 | S. cerevisiae deletion strains, locus YPL241C, strain CIN2, active compounds read low 0.865 | S. cerevisiae deletion strains, locus YPR119W, strain clb2, active compounds read low 0.923 | S. cerevisiae deletion strains, locus YPR163C, strain tif3, active compounds read low 0.072 | S. cerevisiae deletion strains, locus YPR167C, strain met16, active compounds read low 0.731 | S. cerevisiae deletion strains, strain wtn01, active compounds read low 0.146 | S. cerevisiae strains, strain wild type, active compounds read low 0.255
inactive: S. cerevisiae deletion strains, locus YKL068W, active compounds read low 0.982 | S. cerevisiae deletion strains, locus YKL085W, strain MDH1 (second series), active compounds read low 0.978 | S. cerevisiae deletion strains, locus YKL085W, strain MDH1, active compounds read low 0.978 | S. cerevisiae deletion strains, locus YKL160W, strain elf1, active compounds read low 0.952 | S. cerevisiae deletion strains, locus YKR026C, strain gcn3, active compounds read low 1.02 | S. cerevisiae deletion strains, locus YKR091W, strain srl3, active compounds read low 1.01 | S. cerevisiae deletion strains, locus YLL001W, strain dnm1, active compounds read low 0.963 | S. cerevisiae deletion strains, locus YLL026W, active compounds read low 1.01 | S. cerevisiae deletion strains, locus YLL041C, strain sdh2, active compounds read low 1.02 | S. cerevisiae deletion strains, locus YLR027C, strain aat2, active compounds read low 0.978 | S. cerevisiae deletion strains, locus YLR039C, strain RIC1, active compounds read low 1.28 | S. cerevisiae deletion strains, locus YLR113W, strain HOG1, active compounds read low 0.999 | S. cerevisiae deletion strains, locus YLR221C, strain rsa3, active compounds read low 0.953 | S. cerevisiae deletion strains, locus YLR258W, strain gsy2, active compounds read low 0.948 | S. cerevisiae deletion strains, locus YLR262C, strain YPT6 (second series), active compounds read low 0.959 | S. cerevisiae deletion strains, locus YLR262C, strain YPT6, active compounds read low 1.1 | S. cerevisiae deletion strains, locus YLR320W, strain mms22, active compounds read low 0.899 | S. cerevisiae deletion strains, locus YLR357W, strain rsc2, active compounds read low 0.976 | S. cerevisiae deletion strains, locus YLR384C, strain iki3, active compounds read low 0.999 | S. cerevisiae deletion strains, locus YML120C, strain ndi1, active compounds read low 0.92 | S. cerevisiae deletion strains, locus YMR058W, strain fet3, active compounds read low 0.932 | S. cerevisiae deletion strains, locus YMR125W, strain sto1, active compounds read low 0.93 | S. cerevisiae deletion strains, locus YMR129W, active compounds read low 1.01 | S. cerevisiae deletion strains, locus YMR205C, strain PFK2, active compounds read low 0.933 | S. cerevisiae deletion strains, locus YMR231W, strain pep5, active compounds read low 1.03 | S. cerevisiae deletion strains, locus YNL183C, strain NPR1, active compounds read low 0.951 | S. cerevisiae deletion strains, locus YNL209W, strain ssb2, active compounds read low 0.975 | S. cerevisiae deletion strains, locus YNL248C, strain rpa49, active compounds read low 1.01 | S. cerevisiae deletion strains, locus YNL250W, strain rad50, active compounds read low 0.936 | S. cerevisiae deletion strains, locus YNL271C, strain bni1, active compounds read low 0.979 | S. cerevisiae deletion strains, locus YNL322C, strain KRE1 (second series), active compounds read low 1.01 | S. cerevisiae deletion strains, locus YNR049C, strain mso1, active compounds read low 1.03 | S. cerevisiae deletion strains, locus YOL012C, strain htz1 0.217 | S. cerevisiae deletion strains, locus YOR001W, strain rrp6, active compounds read low 1.02 | S. cerevisiae deletion strains, locus YOR070C, strain gyp1, active compounds read low 0.978 | S. cerevisiae deletion strains, locus YOR080W, strain dia2, active compounds read low 0.995 | S. cerevisiae deletion strains, locus YOR083W, strain WHI5, active compounds read low 0.904 | S. cerevisiae deletion strains, locus YOR106W, strain vam3, active compounds read low 0.92 | S. cerevisiae deletion strains, locus YOR231W, strain MKK1, active compounds read low 0.963 | S. cerevisiae deletion strains, locus YOR265W, strain rbl2, active compounds read low 0.999 | S. cerevisiae deletion strains, locus YPL051W, strain arl3, active compounds read low 0.988 | S. cerevisiae deletion strains, locus YPL078C, strain atp4, active compounds read low 0.896 | S. cerevisiae deletion strains, locus YPL106C, strain sse1, active compounds read low 0.939 | S. cerevisiae deletion strains, locus YPL240C, strain hsp82, active compounds read low 0.988 | S. cerevisiae deletion strains, locus YPL256C, strain CLN2, active compounds read low 0.979 | S. cerevisiae deletion strains, locus YPR141C, strain kar3, active compounds read low 0.92
